High-throughput results (PubChem BioAssay)
Vaccinia mCherry – inhibitors of vaccinia virus infection (mCherry reporter signal); Potency, µM (series often up to 36.5 µM), hits mostly inhibitors; 310,000 tested, 0.63% active; Vaccinia virus mCherry reporter infection, fluorescence; calls by dose curve; tested in A549 cells; also: nearly all actives have a fitted effect of over 35% in size
HCMV antiviral – inhibitors of human cytomegalovirus; HFF cells, HCMV-luciferase reporter, 72 h; stronger effect = lower value; activity change, negative = inhibition, % at 57.5 µM; 410,000 tested, 4.5% active; in the data active = activity change below about -60%; inconclusive = no clear call, values can overlap the other calls; inactive = above about -39%
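Two compound doses tested in HFFs infected with HCMV-luciferase, MOI 1 PFU/cell, 72 h at 37C. Lysate luminescence read with OneGlo; data normalized against buffer-only and 10uM Salinomycin inhibitor controls.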
HCV inh – inhibitors of hepatitis C virus infection. AID 651820. 340,000 tested, 3.4% active. Huh7.5.1 HCVcc-Cre infection, luciferase reporter, 44 h. Potency, µM (series often up to 41.8 µM), actives largely listed as inhibitors; active = well fitted inhibition curve with a large enough effect; inconclusive = small, poorly fitted or top-dose-only effect, or another doubt; inactive = no such curve, though single readings can be large or run the other way
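HCVcc-Cre virus at an moi near 0.5 was added right after compound to cells cultured 4 h from seeding (1,000 cells/well). Luciferase activity was determined 44 h later, 15 min after substrate addition at RT.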
VACV Venus inh – vaccinia inhibition (Venus reporter). Vaccinia virus Venus reporter expression, fluorescence. Potency, µM (top dose mostly 36.5 µM), usual class: inhibitors. 330,000 tested, 0.46% active. AID 720580; calls by dose curve; tested in A549 cells; also: nearly all actives have a fitted effect of over 30% in size
FMDV antiviral – blocks foot and mouth disease virus; 410,000 tested, 1.2% active; FMDV antiviral cell-based qHTS; Potency, µM (series often up to 57.9 µM), most hits filed as inhibitors; calls by dose curve; tested in HEK293T cells; also: read-out not given here; nearly all actives have a fitted effect of over 45% in size
Large screens that a line does not name were inactive. An excerpt weighted towards active compounds, which were near 7.3% of everything screened.

COc1ccc(NC(=O)CSc2n[nH]c(C)c2[N+](=O)[O-])cc1	none (no result: Vaccinia mCherry, VACV Venus inh)
Cc1ccc(-c2csc3nc4ccc(C(=O)NCCO)cc4c(=O)n23)cc1	HCMV antiviral -90
O=C(N/N=C/c1ccc(-c2cccc([N+](=O)[O-])c2)o1)c1ccc([N+](=O)[O-])cc1	HCMV antiviral inconclusive, HCV inh 10µM, FMDV antiviral inconclusive
COC(=O)c1cn([C@@H]2C[C@@H](C(=O)Nc3cccc(SC)c3)N(C3CCCC3)C2)nn1	none (no result: HCMV antiviral, HCV inh)
Cn1c(SCC(=O)N2CCN(c3cccc(Cl)c3)CC2)nnc1-c1ccncc1	HCMV antiviral -67, HCV inh inconclusive, FMDV antiviral inconclusive (no result: Vaccinia mCherry, VACV Venus inh)
CCOC(=O)c1sc(NC(=O)CSc2nnc(Cc3ccccc3)o2)c(C#N)c1C	FMDV antiviral 31.6µM (no result: Vaccinia mCherry, HCMV antiviral)
CCc1ccc(NC(=S)NC2CCN(Cc3ccccc3)CC2)cc1	Vaccinia mCherry inconclusive, HCMV antiviral -77, HCV inh inconclusive, VACV Venus inh inconclusive
CCOC(=O)c1c(Oc2ccc(C(C)=O)cc2)nnc(-c2ccccc2)c1-c1ccccc1	FMDV antiviral inconclusive (no result: HCV inh)
CCOC(=O)c1ccc(CN(Cc2ccc(F)cc2)S(=O)(=O)c2ccc(F)cc2)cc1	none (no result: HCV inh)
O=C(N/N=C/c1cccc(F)c1)c1c(O)c2ccccc2[nH]c1=O	HCV inh 12.6µM
Cc1nnc(Nc2ccc3c(c2)OCO3)c2ccccc12	HCMV antiviral -91
COC(=O)c1ccc(Nc2nc(-c3ccc(C)cc3)nc3ccccc23)cc1	none (no result: HCV inh)
CN1CCN(C(=O)CCCN2C(=O)/C(=C/c3ccc(Cl)cc3)SC2=S)CC1	HCV inh inconclusive (no result: Vaccinia mCherry, HCMV antiviral, VACV Venus inh)
Cn1c(=O)oc2cc(S(=O)(=O)N3CCCC(C(=O)NC4CCCc5ccccc54)C3)ccc21 (stereo unspecified)	Vaccinia mCherry inconclusive, HCMV antiviral -90, VACV Venus inh inconclusive
COc1ccccc1CNC(=O)c1cc2c(=O)n(Cc3cccs3)ccc2nc1C	none (no result: HCV inh)
Cc1ccccc1S(=O)(=O)Oc1ccc2ccc(O)cc2c1	HCV inh 22µM (no result: Vaccinia mCherry, VACV Venus inh)
Cc1cc(C(=O)CN2C(=O)C(=O)N(Cc3ccccc3)C2=O)c(C)n1Cc1ccccc1	none
CCCN1C(=O)c2ccccc2CC1(C)C(=O)NC1CCCCC1 (stereo unspecified)	none (no result: HCV inh)
CSc1nnc(-c2cccc(NC(=S)NN)c2)o1	HCMV antiviral -66
COc1ccc2c3c([nH]c2c1)[C@H](CO)N(C(=O)C1CCC1)CC31CCN(C(=O)c2ccncc2)CC1	none (no result: Vaccinia mCherry, HCV inh, VACV Venus inh, FMDV antiviral)
Cc1c(C(=O)N/N=C/c2ccc(N(C)C)cc2)[nH]c2ccc(Cl)cc12	HCMV antiviral -76.4, HCV inh inconclusive
O=C(Nc1nccs1)c1cc2c(s1)CCCCC2	HCMV antiviral -64, VACV Venus inh inconclusive, FMDV antiviral 8.9µM (no result: Vaccinia mCherry)
[O-]/C(=C(\C(=S)Nc1ccccc1F)[n+]1ccccc1)c1ccc(-c2ccccc2)cc1	none
Cc1ccc(C(=O)NCC(=O)Nc2ccncc2)cc1C	HCMV antiviral -74
O=C(Cn1cnc2ccccc21)N/N=C/C(Br)=C/c1ccccc1	Vaccinia mCherry inconclusive, HCMV antiviral -66, VACV Venus inh inconclusive, FMDV antiviral inconclusive
Cc1cccc(C)c1NC(=O)Cn1c(=O)n(Cc2ccco2)c(=O)c2ccc(C(=O)NC3CCCC3)cc21	FMDV antiviral inconclusive (no result: HCV inh)
CCC(=O)NC(=S)Nc1ccc(NC(=O)c2cccc([N+](=O)[O-])c2C)cc1	HCMV antiviral inconclusive, HCV inh inconclusive
CC(C)CN(C(=O)COC(=O)c1ccc([N+](=O)[O-])s1)c1c(N)n(Cc2ccccc2)c(=O)[nH]c1=O	HCV inh inconclusive, FMDV antiviral inconclusive
COc1ccccc1NC(=S)NCCc1c[nH]c2ccccc12	none
NNc1nc(-c2ccccc2Cl)nc2ccccc12	none (no result: Vaccinia mCherry, VACV Venus inh)
C#CCOC(=O)c1ccccc1C(=O)OCC#C	none (no result: Vaccinia mCherry)
COc1cc(/C=C2/SC(=S)N(CCC(=O)N3CCN(C)CC3)C2=O)cc(OC)c1OC	Vaccinia mCherry 10µM, HCMV antiviral inconclusive, VACV Venus inh inconclusive (no result: HCV inh)
S=C(NCCc1ccccc1)NC1CCC(NC(=S)NCCc2ccccc2)CC1 (stereo unspecified)	HCMV antiviral inconclusive
OC(COCC1CC=CCC1)Cn1cnc2ccccc21 (stereo unspecified)	FMDV antiviral inconclusive (no result: Vaccinia mCherry, VACV Venus inh)
COc1cc(C)c2ccccc2n1	none (no result: HCMV antiviral, HCV inh, FMDV antiviral)
CCCN1C(=O)/C(=C/C=C2\N(CC)c3ccccc3C2(C)C)SC1=S	HCV inh inconclusive, FMDV antiviral inconclusive
CN1c2ccccc2C(C)(C)C12C=Nc1c(cc(N3CCOCC3)c3ccccc13)O2 (stereo unspecified)	HCMV antiviral -74, FMDV antiviral inconclusive
Clc1ccc2nccnc2c1	none (no result: HCMV antiviral, HCV inh, FMDV antiviral)
COc1cc2ccc3c(CCN(C)C)cc(OC)c(OC)c3c2cc1OC	HCV inh inconclusive (no result: Vaccinia mCherry, VACV Venus inh)
Cc1cc(/C=N/NC(=O)c2ccncc2)c(C)n1-c1ccccc1	HCV inh inconclusive
Cc1ccc(S(=O)(=O)N2CCN(CC(=O)NC3CCCc4ccccc43)CC2)cc1C (stereo unspecified)	HCV inh 32µM, FMDV antiviral inconclusive
Cc1cc(NC(=O)CSc2nc3c(sc4ccccc43)c(=O)n2CCc2ccccc2)n[nH]1	none (no result: Vaccinia mCherry, VACV Venus inh)
C/C(=N\NC(N)=S)c1cc(-c2ccccc2)c(-c2ccccc2)s1	HCV inh 6.31µM
COC(=O)[C@@]1(Cc2ccccc2)[C@@H]2C(=CC(=O)[C@H]2CC(=O)C(=O)N(C)C)CN1C(=O)c1ccccc1	Vaccinia mCherry inconclusive, HCV inh inconclusive, VACV Venus inh inconclusive, FMDV antiviral 14µM (no result: HCMV antiviral)
Cc1ccc(S(=O)(=O)Nc2ccc(NC(=O)Nc3cccc(C(F)(F)F)c3)cc2)cc1	Vaccinia mCherry 11µM, HCMV antiviral -62, HCV inh inconclusive, VACV Venus inh inconclusive, FMDV antiviral inconclusive
COc1ccc(N2CCN(C(=O)CN(CCc3ccccc3)S(C)(=O)=O)CC2)cc1	Vaccinia mCherry 1.78µM, VACV Venus inh inconclusive (no result: FMDV antiviral)
COc1ccc2c(CC(=O)Nc3ncc(C)s3)coc2c1	HCMV antiviral -77, HCV inh inconclusive, VACV Venus inh inconclusive
CCc1ccc(NC(=O)Cn2c(-c3cncs3)nc3ccccc32)cc1	none (no result: HCV inh)
CCOC(=O)c1sc(NC(=O)c2cc(-c3ccccc3)nc3ccccc23)c(C#N)c1C	HCMV antiviral -95.0, FMDV antiviral inconclusive
CSc1nc(N2CCN(c3ccccc3Cl)CC2)c2ccccc2n1	HCMV antiviral inconclusive, HCV inh inconclusive, FMDV antiviral inconclusive
COc1cc(NC(=O)c2c(Cl)cnn2C)c(OC)cc1Cl	HCMV antiviral -60.5, HCV inh inconclusive
O=C1N[C@@H](Cc2ccccc2)COC(=O)[C@@H](Cc2ccc(F)cc2)C/C=C\C[C@@H]1CC(=O)N(CCO)Cc1ccccc1	Vaccinia mCherry inconclusive, HCMV antiviral -96.5, HCV inh inconclusive, VACV Venus inh 12.6µM, FMDV antiviral inconclusive
Cc1ccc(-n2ncc(C(=O)NCCCN3CCCCC3)c2C2CCN(C(=O)OC(C)(C)C)CC2)cc1	HCMV antiviral active (no result: HCV inh)
Cc1nn(-c2ccccc2)c2c1C(O)CC(C)(C)C2 (stereo unspecified)	none (no result: Vaccinia mCherry, VACV Venus inh)
